Test systems include NCI-H23 lung; NCI-H226 lung; NCI-H322M lung; HOP-62 NSCLC; NCI-H460 lung; HOP-92 NSCLC; NCI-H522 lung; A549/ATCC NSCLC; 786-0 renal; COLO 205 colon.
What all share (test): NCI-60 one-dose screen, 48 h (100 = growth as untreated, 0 = no growth, -100 = all killed)
Holding throughout (conditions): 10 µM unless noted

This is part of a sample that, as a whole, favours compounds with a hit. Of some 83,000 tested, about 20% had one in any assay.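 Single-concentration screen, 48 h exposure, 96-well plates. Endpoint: percent growth. Below 10 = active.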 A number with no mark means an inactive call. The source made the active and inactive calls.

As to `O=C(COc1ccc(NC(=O)Nc2ccccc2)cc1)N=Nc1c(O)[nH]c2ccc([N+](=O)[O-])cc12`, the growth was 10.5% in the assay with NCI-H23 lung; 18.6% in the assay on NCI-H226 lung; 37.7% in the assay on NCI-H322M lung; 24.5% in the assay on HOP-62 NSCLC; 49.1% with NCI-H460 lung; -72.4% (active) with HOP-92 NSCLC. Moreover, the growth was -48% (active) in the assay with NCI-H522 lung, 101% in the assay on A549/ATCC NSCLC, 16.7% in the assay on 786-0 renal and -29.9% (active) in the assay with COLO 205 colon.

As to `CC(=O)OC[C@@]1(C)C2CC[C@]3(C)C(CC=C4C5CC(C)(C)CC[C@]5(C(=O)Nc5ccc(Br)cc5)CC[C@]43C)[C@@]2(C)C[C@@H](OC(C)=O)[C@@H]1OC(C)=O` (stereo not given in full), the growth with NCI-H23 lung was 45.6%; in the assay with NCI-H226 lung, 45.2%; in the assay with NCI-H322M lung it was 67.9%; in the assay with HOP-62 NSCLC, 38.5%; in the assay on NCI-H460 lung, 17%; with HOP-92 NSCLC it was 54.7%. The growth with NCI-H522 lung is 45.6%; with A549/ATCC NSCLC, 38.9%; with 786-0 renal, 51.2%; in the assay on COLO 205 colon, 43.8%.

For the compound `NS(=O)(=O)c1ccc(-n2cc(-c3cccc(NC(=O)c4ccc(Cl)c(C(F)(F)F)c4)c3)nn2)cc1`, the growth was -4.59% (active) in the assay with NCI-H23 lung; 10% with NCI-H226 lung; 33.4% in the assay with NCI-H322M lung; 3.02% (active) with HOP-62 NSCLC; 18.1% in the assay on NCI-H460 lung; -5.36% (active) in the assay on HOP-92 NSCLC. Further, the growth with NCI-H522 lung was 45.8%; with A549/ATCC NSCLC, 4.33% (active); in the assay on 786-0 renal, 22.5%; in the assay with COLO 205 colon it was 2.2% (active).

Take `Nc1nc(C(F)(F)F)cs1`: the growth was 104% in the assay on NCI-H23 lung; 98.9% in the assay on NCI-H226 lung; 104% with NCI-H322M lung; 101% in the assay on HOP-62 NSCLC; 107% with NCI-H460 lung; 107% in the assay on HOP-92 NSCLC. The growth in the assay on NCI-H522 lung is 98.3%; in the assay on A549/ATCC NSCLC it was 103%; in the assay on 786-0 renal, 98.4%; in the assay with COLO 205 colon it was 114%.

With `CCCCCCCCc1ccc(S(=O)(=O)Nc2ccc(CC)cc2C(=O)O)cc1`, the growth in the assay on NCI-H23 lung is 97.3%; in the assay on NCI-H226 lung, 88%; with NCI-H322M lung, 95.2%; with HOP-62 NSCLC, 99.6%; with NCI-H460 lung it was 96.7%; in the assay on HOP-92 NSCLC, 71%. Besides, the growth with NCI-H522 lung was 91.4%; in the assay with A549/ATCC NSCLC it was 91.9%; with 786-0 renal it was 103%; in the assay with COLO 205 colon it was 121%.

Turning to `Cc1cc(C)cc(C(=O)Nc2cccc(-c3cn(-c4ccc(S(N)(=O)=O)cc4)nn3)c2)c1`, the growth with NCI-H23 lung is 0.645% (active); with NCI-H226 lung it was 15.9%; in the assay with NCI-H322M lung, 68.5%; in the assay on HOP-62 NSCLC, -18.3% (active); with NCI-H460 lung it was 41.4%; in the assay with HOP-92 NSCLC, -56.2% (active). Further, the growth was 61.7% in the assay on NCI-H522 lung, 62.2% with A549/ATCC NSCLC, -66.3% (active) in the assay with 786-0 renal and 141% with COLO 205 colon.

On to `CC(=O)Nc1cccc(Nc2nccc(N[C@@H](C)c3ccccc3)n2)c1`, for which the growth in the assay on NCI-H23 lung was 18.2%; in the assay with NCI-H226 lung it was 34.7%; in the assay with NCI-H322M lung it was 40.6%; with HOP-62 NSCLC it was 8.72% (active); in the assay with NCI-H460 lung it was 5.42% (active); with HOP-92 NSCLC it was 45%. The growth in the assay on NCI-H522 lung was -43.4% (active); with A549/ATCC NSCLC, 16.4%; in the assay with 786-0 renal, 26.6%; in the assay with COLO 205 colon, -3.46% (active).

Consider `COc1cc2c(c(OC)c1OC)C(=O)CC(c1cccc(NC(=O)c3cc(NC(=O)[C@H](CO)NC(=O)OC(C)(C)C)ccc3Cl)c1)O2` (stereo not given in full), for which the growth was 37.3% in the assay with NCI-H23 lung; 33% in the assay on NCI-H226 lung; 42.5% in the assay with NCI-H322M lung; 50.3% in the assay on HOP-62 NSCLC; 34.3% in the assay with NCI-H460 lung; 39.7% in the assay with HOP-92 NSCLC. Besides, the growth is 27.6% in the assay with NCI-H522 lung, 58.2% in the assay with A549/ATCC NSCLC, 42.8% in the assay on 786-0 renal and 43% with COLO 205 colon.

Take `Cc1cnc(C(=O)NNc2nc3cc(F)ccc3n3c(C(=O)N4CC5CC(C4)N5)ccc23)cn1`: the growth is 51.1% with NCI-H23 lung; 12.5% with NCI-H226 lung; 35.4% in the assay on NCI-H322M lung; 59.3% in the assay with HOP-62 NSCLC; 9.91% (active) with NCI-H460 lung; 65.2% in the assay on HOP-92 NSCLC. Moreover, the growth in the assay with NCI-H522 lung was 57.8%; with A549/ATCC NSCLC it was 25.4%; in the assay with 786-0 renal, -2.57% (active); in the assay with COLO 205 colon, 10.5%.

In the case of `N#Cc1ccc(C(=O)Nn2c(N)cc3ccccc3c2=O)cc1`, the growth is 93.8% in the assay with NCI-H23 lung; 84.4% with NCI-H226 lung; 94.7% in the assay with NCI-H322M lung; 99.3% in the assay on HOP-62 NSCLC; 80.3% in the assay with NCI-H460 lung; 88.2% in the assay on HOP-92 NSCLC. Further, the growth in the assay on NCI-H522 lung was 95%; in the assay with A549/ATCC NSCLC it was 94.4%; in the assay on 786-0 renal, 98.3%; in the assay with COLO 205 colon, 112%.

For the compound `COc1ccc(C(=O)/C=C/c2cccc(Cl)c2Cl)cc1S(N)(=O)=O`, the growth is -15.6% (active) in the assay with NCI-H23 lung; 18.7% in the assay with NCI-H226 lung; 11.5% in the assay on NCI-H322M lung; -69.2% (active) in the assay on HOP-62 NSCLC; -0.608% (active) in the assay on NCI-H460 lung; 21.9% in the assay on HOP-92 NSCLC. In addition, the growth with NCI-H522 lung was -56.3% (active); in the assay on A549/ATCC NSCLC, -2.67% (active); in the assay with 786-0 renal it was -71.2% (active); in the assay with COLO 205 colon it was -79.3% (active).

Turning to `O=C(COc1ccc(NC(=O)Nc2ccc(Cl)cc2)cc1)N/N=C/c1ccccc1`, the growth with NCI-H23 lung is -94.5% (active); in the assay on NCI-H226 lung, -89.2% (active); in the assay on NCI-H322M lung, -40.4% (active); in the assay on HOP-62 NSCLC, -84.6% (active); in the assay on NCI-H460 lung, -79.3% (active); with HOP-92 NSCLC it was -77.9% (active). Moreover, the growth was -83.5% (active) with NCI-H522 lung, -78.3% (active) in the assay with A549/ATCC NSCLC, -82% (active) in the assay with 786-0 renal and -66.5% (active) in the assay with COLO 205 colon.

For `C=C1CC[C@@H]2[C@]3(C)COC(c4cn(-c5ccccc5)nc4-c4cccc([N+](=O)[O-])c4)O[C@@H]3CC[C@@]2(C)[C@@H]1C/C=C1/C(=O)OC[C@H]1O` (stereo not given in full), the growth in the assay with NCI-H23 lung was -62.1% (active); with NCI-H226 lung it was -48.6% (active); in the assay with NCI-H322M lung, 90%; in the assay on HOP-62 NSCLC, 10.8%; in the assay on NCI-H460 lung, 2.24% (active); in the assay on HOP-92 NSCLC, -84.3% (active). The growth is -79.3% (active) in the assay with NCI-H522 lung, 30.7% in the assay on A549/ATCC NSCLC, -35.8% (active) with 786-0 renal and -64.2% (active) in the assay with COLO 205 colon.

The values above are taken from PubChem BioAssay (NCI).
